Data from PubChem BioAssay AID588346 (National Center for Advancing Translational Sciences (NCATS), 2011).
Records with an inconclusive call do not appear. The source made the active and inactive calls. Calls follow the shape of the dose curve; as a rule, active = well fitted curve in the direction sought with a large enough effect; inconclusive = small, poorly fitted or top-dose-only effect, or another doubt; inactive = no such curve, though single readings can be large or run the other way.

Experiment: qHTS Assay for Inhibitors of Histone Lysine Methyltransferase G9a: Hit Confirmation in b-rIgG Counterscreen
Settings: AlphaScreen b-rIgG bead counterscreen, signal interference; series mostly up to 55.7 µM; activity change, negative = inhibition: at the top concentration
From the text: Methylated lysines, on the N-terminal tails of histone proteins serve as epigenetic markers to recruit factors that can then modify local chromatin structure to lead to functional consequences. G9a and other members of the SUV39 family of the SET domain-containing superfamily of histone lysine methyltransferases (HMT) have been identified to specifically methylate Lys9 of histone H3 (H3K9). G9a catalyzes the mono- and di-methylation of H3K9 in mammalian euchromatic regions, where the resulting H3K9me2 is indicative of transcriptional repression. […] The inhibition of G9a will result in transcriptional activation and work synergistically with DNA methyltransferase and histone deacetylase inhibitors, to kill cancer cells. This qHTS assay for identification of G9a inhibitors is a chemiluminescence based AlphaScreen (PerkinElmer). Methylation of biotinylated-histone peptide is measured through specific antibody-based detection, in conjunction with streptavidin-coated donor and anti-IgG antibody-coated acceptor beads. The method is particularly well suited for detection of inhibitors acting by the desired histone peptide competitive mechanism and is applicable to testing other HMTs. Although AlphaScreen has significant advantages with its utility in a variety of epigenetic target assays, the primary screening data provided in this deposition should be used with caution due to the prevalence of screening artifacts. Because an AlphaScreen counterscreen is highly recommended to be run against any putative actives to eliminate non specific artifacts, this assay was used as a counterscreen. Quinn et al. A chemiluminescence-based method for identification of histone lysine methyltransferase inhibitors. Mol Biosyst 6(5): 782-8. 2010. PMID: 20567762 [2] Baell,Holloway. New substructure filters for removal of pan assay interference compounds (PAINS) from screening libraries and for their exclusion in bioassays. J Med Chem. 53(7):2719-40. 2010. PMID: 20131845 NIH Chemical Genomics Center [NCGC] NIH Molecular Libraries Probe Production Network [MLPCN] MLPCN Grant: MH084681-02 Assay Submitter (PI): Structural Genomic Consortium - Toronto, Peter Brown
Biotinylated rabbit-IgG (b-rIgG) (Santa Cruz Biotechnology, Inc., Santa Cruz, CA) was added to 1,536-well plates in a 3 uL dispense. Compounds were added in a 23 nL pin-transfer step, and plates were incubated at room temperature for 15 min. Streptavidin-coated donor and anti-rIgG acceptor AlphaScreen beads were added (1 uL) for final concentrations of 20 ug/mL each bead and 1 nM b-rIgG, and plates read on the Envision after a 15 min incubation at room temperature in the dark.

Row | Structure (SMILES) | activity change, negative = inhibition | Potency
1 | CNC(=O)Oc1ccc2c(c1)[C@]1(C)CCN(C)[C@@H]1N2C | -4.26% (inactive) | –
2 | CC1=NN(c2nc3ccccc3[nH]2)C(=O)C1Cc1ccccc1 (stereo not given) | -7.66% (inactive) | –
3 | COCCNC(=S)N/N=C(\C)c1ccccc1O | -4.68% (inactive) | –
4 | COc1ccc(NC(=O)c2ccc(-c3ccc(-c4noc(C)n4)cc3C)cc2)cc1N1CCN(C)CC1 | – | 28.2 µM (active)
5 | CC(C)C(=O)NC(c1ccc(N(C)C)cc1)c1ccc2cccnc2c1O (stereo not given) | -3.4% (inactive) | –
6 | CCCC(=O)N1CCN(c2ccc(NC(=O)c3ccc([N+](=O)[O-])o3)cc2Cl)CC1 | -19.1% (inactive) | –
7 | Oc1ccc(Br)cc1C=Nc1ccc2c3c(cccc13)CC2 | -34% (inactive) | –
8 | CCOn1c(=O)c[n+]([O-])c2ccccc21 | 17% (inactive) | –
9 | COc1ccc2c(C)nc(Nc3nc(-c4ccccc4)cc(=O)[nH]3)nc2c1 | 153% (inactive) | –
10 | Cc1ccc(/C=[N+](\[O-])c2ccc(N(C)C)cc2)c2nsnc12 | -70.6% (inactive) | –
11 | CN(c1ccccc1)S(=O)(=O)c1nnc(NC(=O)c2ccccc2)s1 | -8.51% (inactive) | –
12 | CCc1nnc(NC(=O)c2cccc(C(=O)Nc3nnc(CC)s3)n2)s1 | 31.5% (inactive) | –
13 | COc1ccc(C(=O)/C=C/Sc2nc3ccccc3o2)cc1 | -5.53% (inactive) | –
14 | Cc1ccc(C(C)C)c(OCc2ccc(C(=O)N/N=C/c3cccc(O)c3O)cc2)c1 | -14% (inactive) | –
15 | O=C(NN1C(=O)c2ccccc2NC1c1ccc([N+](=O)[O-])o1)c1ccc([N+](=O)[O-])cc1 (stereo not given) | 3.4% (inactive) | –
16 | CSc1nsc(/C=C/Nc2cccc(Cl)c2)c1C#N | 9.36% (inactive) | –
17 | COc1ccc(NC(=O)CSc2nc3c(oc4ccccc43)c(=O)n2Cc2ccco2)cc1Cl | -5.96% (inactive) | –
18 | COc1nc(Nc2nc3ccccc3c(=O)[nH]2)nc2ccc(C)cc12 | 34.5% (inactive) | –
19 | COc1cc2nc(N3CCN(C(=O)C4COc5ccccc5O4)CC3)nc(N)c2cc1OC (stereo not given) | -37% (inactive) | –
20 | COc1ccccc1N1CCN(CCN2C(=O)CC3(CCCC3)CC2=O)CC1 | -17.9% (inactive) | –

Row | Structure (SMILES) | activity change, negative = inhibition | Potency
21 | O=c1c2ccccc2nc(COc2ccccc2)n1/N=C/c1c[nH]c2ccccc12 | 1.28% (inactive) | –
22 | O=C1CN(c2nc(-c3ccccc3)c3cc(Cl)ccc3n2)c2ccccc2N1 | 11.1% (inactive) | –
23 | O=C(CSc1cccc2cccnc12)N1CCCC1 | 15.3% (inactive) | –
24 | CC(C)N(CCC(=O)c1ccc2ccccc2c1)Cc1ccccc1 | 41.7% (inactive) | –
25 | CCN1CCc2nc(N)oc2CC1 | -6.81% (inactive) | –
26 | C/C=C/c1ccc(OCC(=O)OCC(=O)NC2CC2)c(OC)c1 | -10.2% (inactive) | –
27 | Oc1c(N=Nc2ccccn2)ccc2ccccc12 | – | 11.2 µM (active)
28 | NC(=O)c1cc[n+](CC2=C(C(=O)O)N3C(=O)[C@@H](NC(=O)[C@@H](c4ccccc4)S(=O)(=O)[O-])[C@H]3SC2)cc1 | -11.5% [at 114 µM] (inactive) | –
29 | O=C1C=C(Nc2ccc(Cl)cc2)C(=O)N1c1ccc(Cl)cc1 | 5.11% (inactive) | –
30 | CCCCOC(=O)Cn1c2ccc(OC)cc2c2nc3ccccc3nc21 | 16.2% (inactive) | –
31 | CNc1nc(N2CCCN(C)CC2)nc2cc(OC)c(OC)cc12 | -17.3% (inactive) | –
32 | C[n+]1cc2c3c(ccc2c2ccc4cc5c(cc4c21)OCO5)OCO3 | 0.425% [at 114 µM] (inactive) | –
33 | O=C(CSc1cccc[n+]1[O-])c1ccccc1Br | -15.3% (inactive) | –
34 | Nc1nc2ccc(Cl)cc2c2nc(-c3ccco3)nn12 | -12.8% [at 114 µM] (inactive) | –
35 | O=C(N/N=C/c1ccccn1)c1cc(-c2ccc(Cl)cc2)nc2ccccc12 | 15.7% (inactive) | –
36 | COc1cc2c(cc1C(F)(F)F)N(C(=O)Nc1cc(F)cc(-c3cccnc3)c1)CC2 | 24.3% (inactive) | –
37 | COc1cccc(N2CCN(S(=O)(=O)c3ccc(-n4cnnn4)cc3)CC2)c1 | -8.09% (inactive) | –
38 | Ic1ccc(N2CCN(Cc3c[nH]c4ncccc34)CC2)cc1 | 3.83% (inactive) | –
39 | N=c1n(CC(=O)c2ccc([N+](=O)[O-])cc2)c2ccccc2n1Cc1ccccc1Cl | -10.2% (inactive) | –
40 | NC(=S)N/N=C/c1ncc(C(F)(F)F)cc1Cl | 24.7% (inactive) | –
